Tau fibril ThT: qHTS for Inhibitors of Tau Fibril Formation, Thioflavin T Binding; Microtubule-associated protein tau (Homo sapiens), P10636; recombinant tau K18 P301L, heparin-induced fibrillization, ThT fluorescence; Potency, µM (doses to about 57.4 µM), usual class: inhibitors; 270,000 compounds, 2.1% hits; AID 1460, 2008; note: nearly all actives have a fitted effect of over 55% in size
Target sequence (P10636 561-689 P618L limits assumed): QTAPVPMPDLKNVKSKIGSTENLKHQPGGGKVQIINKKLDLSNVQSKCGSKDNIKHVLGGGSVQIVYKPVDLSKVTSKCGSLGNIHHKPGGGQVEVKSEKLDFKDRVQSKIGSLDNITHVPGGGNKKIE
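Fibril formation assay: tau K18 P301L at 15 uM with trace Alexa 594 label, heparin inducer 20 uM, pH 7 sodium acetate buffer, 37 C for 6 hr; endpoint ThT signal.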
Tau fluor counter: Counterscreen qHTS for Inhibitors of Tau Fibril Formation, Fluorescence Polarization. tau K18 P301L (four-repeat tau fragment) Alexa594 fluorescence, heparin fibrillization. Potency, µM (series often up to 57.7 µM). 280,000 compounds, 0.93% hits; note: nearly all actives have a fitted effect of over 55% in size
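Human K18 P301L tau (15 uM unlabeled plus 0.24 uM Alexa 594-labeled, final) in 100 mM sodium acetate pH 7 was mixed with compound and 20 uM heparin and incubated 6 hr at 37 C.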
JMJD2E inh: qHTS Assay for Inhibitors of Human Jumonji Domain Containing 2E (JMJD2E) | JMJD2E catalytic domain, FDH-coupled NADH fluorescence (FDH is formaldehyde dehydrogenase) | Potency, µM (titrated, usually from 57.1 µM), usual class: inhibitors | 230,000 compounds, 1.6% hits | AID 2147, 2009; active = well fitted inhibition curve with a large enough effect, not every such curve was filed as active; inconclusive = small, poorly fitted or top-dose-only effect, or another doubt; inactive = no such curve, though single readings can be large or run the other way; note: nearly all actives have a fitted effect of over 50% in size
Target sequence (B2RXH2 1-337 limits assumed): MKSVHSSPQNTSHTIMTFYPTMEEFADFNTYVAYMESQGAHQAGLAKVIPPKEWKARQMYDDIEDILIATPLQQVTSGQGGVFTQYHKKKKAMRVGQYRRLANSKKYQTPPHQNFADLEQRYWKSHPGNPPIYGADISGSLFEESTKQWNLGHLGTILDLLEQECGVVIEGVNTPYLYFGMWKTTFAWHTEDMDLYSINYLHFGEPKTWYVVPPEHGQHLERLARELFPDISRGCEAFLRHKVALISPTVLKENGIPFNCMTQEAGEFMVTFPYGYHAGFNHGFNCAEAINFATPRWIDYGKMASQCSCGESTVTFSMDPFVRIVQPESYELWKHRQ
PNC inhibitor: High Content Assay for Compounds that inhibit the Assembly of the Perinucleolar Compartment; 140,000 compounds, 3.1% hits; PC3M PTB-GFP, PNC prevalence imaging, 16 h; stronger effect = lower value; activity change (PNC), negative = inhibition, % at 10 µM; AID 2417, 2010;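 active = readout at or below -70, meaning at least 70% loss of cells showing the perinucleolar compartment, a nuclear body marking cancer cells; inconclusive = readout between -30 and a set limit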
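Read-out is percentage of cells bearing a perinucleolar compartment, from automated 20x imaging of fixed, Hoechst-stained PC3M PTB-GFP cells. Cells were seeded 4 h, then exposed 16 h to compound (23 nl of library stock) in duplicate plates.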
Tau FP inhib: qHTS for Inhibitors of Tau Fibril Formation, Fluorescence Polarization; AID 1468, 2008; 280,000 compounds, 0.39% hits; Potency, µM (highest dose often 57.7 µM), hits mostly inhibitors; K18 P301L tau heparin fibrillization, Alexa594 FP, 6 h; note: nearly all actives have a fitted effect of over 55% in size
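Read-out: fluorescence polarization of Alexa 594-labeled tau (0.24 uM), 555 nm excitation, 632 nm emission. Mixtures held 15 uM unlabeled K18 P301L, compound and 20 uM heparin, pH 7 acetate buffer, incubated 6 hr at 37 C.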
NPSR antagonist: qHTS Assay for Antagonists of the Neuropeptide S Receptor: cAMP Signal Transduction | Potency, µM (titrated, usually from 38.3 µM), hits mostly inhibitors | 220,000 compounds, 1% hits | Q6W5P4 | CHO-NPSR cells, cAMP TR-FRET, antagonist mode; note: nearly all actives have a fitted effect of over 50% in size
A number is an active result; – = inactive; ? = inconclusive; · = not tested or not shown; [ ] = dose if it differs, or a comment. A selection: hits, their analogues and other compounds. The true share with any hit is near 5.1%. Unless noted, calls come from the whole dose curve; as a rule, active = well fitted curve in the direction sought with a large enough effect; inconclusive = small, poorly fitted or top-dose-only effect, or another doubt; inactive = no such curve, though single readings can be large; an effect the other way counts as inactive or inconclusive.

SMILES | Tau fibril ThT | Tau fluor counter | JMJD2E inh | PNC inhibitor | Tau FP inhib | NPSR antagonist
COc1cc(OC)cc(C(=O)Nc2cc(-c3nc4cccnc4s3)ccc2C)c1 | – | – | · | · | ? | ·
CCN(CC)CCNC(=O)c1ccc(N2CCCCC2)c(NS(=O)(=O)c2ccc(C)cc2)c1 | – | – | ? | – | – | –
COc1ccc(/C=N/Nc2nc3ccccc3[nH]2)cc1OC | 12.6µM | ? | – | – | ? | –
CCc1ccc(NS(=O)(=O)c2ccc3[nH]c4c(c3c2)CCCCCC4)cc1 | – | ? | · | · | ? | ·
O=C(O)c1cc(NC(=O)c2ccc(Cl)c([N+](=O)[O-])c2)cc(C(=O)O)c1 | – | – | ? | · | – | –
Cc1cccc(CCNC(=O)Cn2ncc3c(=O)oc4ccccc4c32)c1 | – | – | · | · | ? | ·
COc1ccc(C(Cl)=C(c2ccc(OC)cc2)c2ccc(OC)cc2)cc1 | – | – | ? | ? | ? | 7.9µM
COc1ccccc1CNC(=O)Cn1cc2c(n1)-c1c(oc(C(=O)N3CCOCC3)c1C)CC2 | – | – | · | · | – | ·
CCn1c(SCC(=O)NNC(=O)c2ccc(OC)cc2)nnc1-c1ccco1 | 5.62µM | – | – | · | –[2.34 µM] | –
Cc1oc2c(c1C(=O)c1ccccc1)C(=O)C(=O)c1ccccc1-2 | 7.94µM | – | ? | – | ? | ?
Cc1ccc(-c2c3c(=O)n(C)c(=O)n(C)c3c3cnc4ccccc4n23)cc1 | – | – | · | · | – | ·
O=C1C2=CC[C@H]3C(=O)N(C4CCCCC4)C(=O)[C@@H]3[C@@H]2[C@H](O)[C@@H]2O[C@H]12 | ? | –[11.6 µM] | · | · | ? | ·
CNS(=O)(=O)c1cccc(C(=O)Nc2cccnc2)c1 | – | – | – | – | ? | –
CSc1nnc(-c2ccccc2)c(-c2ccccc2)n1 | – | – | – | · | – | ?
COc1ccc(C(=O)OCCN2CCOCC2)cc1 | – | – | – | -100.0 | – | –
CN1C(=O)/C(=C/C=C2/CCCN2C)N(C)C1=S | 20µM | – | – | · | ? | –
COc1cccc(Nc2ncnc3c2cnn3-c2cccc(C)c2)c1 | – | ? | ? | – | ? | ?
O=C(/C=C\c1ccccc1)c1ccccc1O | –[11.5 µM] | –[11.6 µM] | · | · | –[11.6 µM] | ·
CC(=O)Nc1nc2c(c3c1c(=O)oc1ccccc13)CC(C)CC2 (centres undefined) | – | – | – | -100 | – | ?
COc1ccc2c(c1)C(C)=CC(C)(C)N2S(=O)(=O)c1ccc(C)cc1 | – | – | – | · | – | –
CCn1c2ccccc2c2cc(N=C3SC(CC(=O)Nc4ccccc4OC)C(=O)N3C)ccc21 (centres undefined) | – | ? | – | – | – | –
O=C(CCCn1c(=O)c2cccn2c2ccccc21)NCc1ccccc1Br | – | – | · | · | – | ·
Cc1ccc(-n2c(O)c(/C=N/c3ncn[nH]3)c3ccccc3c2=O)cc1 | – | – | ? | · | – | –
CN1/C(=C/C2CC(=O)NC2=O)C(C)(C)c2ccccc21 (centres undefined) | 28µM | – | ? | – | ? | –
O=C(Cn1c(-c2ccccc2)noc1=O)Nc1ccc(N2CCCCCC2)cc1 | – | 14.1µM[quencher] | – | – | ? | –
SMILES | Tau fibril ThT | Tau fluor counter | JMJD2E inh | PNC inhibitor | Tau FP inhib | NPSR antagonist
COc1cccc(C(=O)Nc2ccc3nc(N4CCOCC4)cc(C)c3c2)c1 | 5µM | ? | – | – | – | –
CCOC(=O)c1ccc(NC(=O)Nc2ccc(OC)c(OC)c2)cc1 | ? | 12.6µM[quencher] | – | ? | ? | –
Cc1ccccc1C(=O)N1CCc2cc(-c3nc(NC(=O)Cc4ccc5c(c4)OCO5)sc3C)ccc21 | – | – | – | – | – | –
CCOC(=O)c1c(C)[nH]c(N=Nc2ccc(C)cc2)c1C | 7.9µM | ? | – | – | – | –
O=C(c1cc(NC(=O)C23CC4CC(CC(C4)C2)C3)cc(NC(=O)C23CC4CC(CC(C4)C2)C3)c1)N1CCCCC1 | – | – | – | -97 | – | –
Cc1c(Cl)cccc1NC(=O)CCN1C(=O)c2ccccc2Sc2ncccc21 | – | – | · | · | – | ·
COC[C@@H](O)[C@@H](OC)[C@H](OC)[C@H](Cc1c(OC)cc(OC)cc1OC)OC | – | – | – | · | – | ·
Nc1ccc(N2CCN(c3ccc(F)cc3)CC2)cc1 | 13µM | ? | – | · | – | –
O=C(COC(=O)Cn1cnc2ccccc21)NCCc1ccccc1 | – | – | – | -83 | – | –[7.67 µM]
COc1ccc(N=C2C(=O)Nc3ccccc32)cc1 | ? | – | – | – | – | –
O=C(O)c1cc(NN=Nc2cccc([N+](=O)[O-])c2)cc([N+](=O)[O-])c1 | ? | – | – | · | – | –
CCOC(=O)c1c(-c2ccccc2)csc1NC(=O)c1nc(S(=O)(=O)CC)ncc1Cl | 13µM | ? | · | · | ? | ·
Cc1cc(C)nc(NC(=O)c2cc([N+](=O)[O-])cc([N+](=O)[O-])c2)n1 | – | – | – | -113 | – | –
Cc1cc(C)c(OCCOCCn2c(-c3ccc(Cl)cc3)nc3ccccc3c2=O)c(C)c1 | – | – | · | · | – | ·
CCC1CCCCN1Cc1nc2c(c(=O)n(C)c(=O)n2C)n1CC(C)C (centres undefined) | – | – | – | -95.0 | – | –
Oc1ccc(CN2CCN(Cc3ccccc3)CC2)c2cccnc12 | – | – | – | ? | – | –
COc1ccc(NC(=O)C(=O)NCCc2csc(-c3ccc(Cl)cc3)n2)cc1OC | – | – | · | · | – | ·
O=C1NNC(c2ccccc2)=N/C1=C\c1ccco1 | 18µM | ? | – | · | ? | –
O=C(/C=C/c1ccco1)NC(=S)Nc1ccc(Cl)cn1 | 22.4µM | ? | ? | – | – | –
CCCN1C(=O)S/C(=C/c2ccc(N3CCOCC3)o2)C1=O | ? | ? | 8.9µM | · | ? | –
COc1ccc(-c2cc(C(F)(F)F)c3c(=O)n(-c4ccccc4)[nH]c3n2)cc1 | 8.91µM | ? | – | – | – | –
CCc1ccc2c(c1)-c1ccccc1S(=O)(=O)N2CC(=O)N1CCC(C)CC1 | – | – | · | · | – | ·
Cc1ccc2nc(NC(=O)CSc3nccn3Cc3ccc(F)cc3)sc2c1 | – | – | · | · | – | ·
CCCCC(=O)OCc1cc(=O)n2nc(C3CCCCC3)sc2n1 | – | – | · | · | – | ·
Cc1ccc(NC2=C(Cl)C(=O)c3ccccc3C2=O)cc1 | 2.2µM | ? | – | – | ? | –
O=C(Nc1ccccc1)Nc1cccc(Cl)c1 | – | ? | – | – | ? | –
O=C(Nc1cccc(Cl)c1)Nc1ccc2c(c1)OCO2 | ? | 14.1µM[quencher] | – | – | – | –
Cc1cc[n+](-c2[nH]c(=O)sc2/C=N/NC([S-])=Nc2ccccc2)cc1 | ? | – | – | – | – | –
